Results: article PMC5540273 (PLoS ONE, 2017)

Columns and labels:
Conditions in all cases: concentration: 1 μM, replicates: in singlicate; n = 1
[1] = tested on: ACVR2B
[2] = tested on: ACVRL1
[3] = tested on: T1, ADCK3
T1 construct: gene CABC1

[4] = tested on: ADCK4
[5] = tested on: AKT1
[6] = tested on: AKT2
[7] = tested on: AKT3
[8] = tested on: ALK
[9] = tested on: T2, AMPK-alpha1
T2 construct: gene PRKAA1

[10] = tested on: T3, AMPK-alpha2
T3 construct: gene PRKAA2

[11] = tested on: ANKK1
[12] = tested on: T4, ARK5
T4 construct: gene NUAK1

[13] = tested on: T5, ASK1
T5 construct: gene MAP3K5

[14] = tested on: T6, ASK2
T6 construct: gene MAP3K6

[15] = tested on: AURKA
[16] = tested on: AURKB
[17] = tested on: AURKC
[18] = tested on: AXL
[19] = tested on: T7, BIKE
T7 construct: gene BMP2K

[20] = tested on: BLK
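Also: KINOMEscan kinase panel screen.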

SMILES	%Inh [1] [%]	%Inh [2] [%]	%Inh [3] [%]	%Inh [4] [%]	%Inh [5] [%]	%Inh [6] [%]	%Inh [7] [%]	%Inh [8] [%]	%Inh [9] [%]	%Inh [10] [%]	%Inh [11] [%]	%Inh [12] [%]	%Inh [13] [%]	%Inh [14] [%]	%Inh [15] [%]	%Inh [16] [%]	%Inh [17] [%]	%Inh [18] [%]	%Inh [19] [%]	%Inh [20] [%]
COc1cc(Nc2nccc(N3CCC(NC(=O)Nc4cc(C)ccc4C)C3)n2)cc(OC)c1OC (stereo not drawn) [GSK1379762]	0	0	30	49	0	0	0	45	0	22	13	50	1	7	92.7	94.4	81	0	60	10
Cc1cc(N2Cc3ccccc3C2)nc(Nc2ccc(S(=O)(=O)N3CCOCC3)cc2)n1.Cl [GSK1669917]	0	0	7	8	96.3	0	0	5	0	16	24	0	0	0	0	0	0	0	9	16
Cc1ccc(NC(=O)Nc2cccc(Cl)c2)cc1-c1ccc(C(=O)Nc2ccncc2)cc1 [GSK1398468]	1	0	5	34	0	8	0	20	7	13	17	6	2	0	15	14	44	0	29	0
CCCc1ccc(S(=O)(=O)NC2CCN(c3ccnc(Nc4ccc(F)cc4)n3)C2)cc1 (stereo not drawn) [GSK1379715]	0	0	14	34	0	100	0	32	6	0	0	0	2	0	0	29	5	12	0	0
CN1C(=O)C(Nc2ccc(Cl)c(C(=O)O)c2)=C(c2ccc(Cl)cc2)C1=O [SB-404290]	0	0	0	10	0	0	1	0	6	0	0	0	0	33	19	31	5	10	0	0
Cc1cccc(-c2cc(Nc3ccncc3)c3ccccc3n2)n1 [GSK223675]	0	0	0	11	0	0	0	26	0	8	6	8	11	9	9	0	1	0	9	11
O=C(Nc1ccc2c(c1)OCO2)NC1CCN(c2ccnc(Nc3ccc(F)cc3)n2)C1 (stereo not drawn) [GSK1379724]	0	0	6	36	0	0	0	29	10	0	0	8	3	0	0	99.4	52	5	27	19
Cc1cc(-c2ccc3c(c2)CC[C@@H](N[C@@H](C)c2ccccc2)C3)cnc1N.Cl [GW412617]	0	37	41	1	0	27	14	52	2	20	69	13	33	0	0	35	26	33	40	13
O=S(=O)(c1ccc(-c2ccnc3[nH]ccc23)cc1)N1CCCC1 [GSK846226]	0	0	7	21	0	0	0	10	0	0	0	0	3	14	13	20	60	46	87	0
Fc1cc(Cl)ccc1Nc1ccnc2cc(-c3ccc(CN4CCCCC4)o3)ccc12 [GW560116]	52	0	0	38	0	0	0	4	0	0	0	0	0	0	95.7	0	0	0	0	55
Cl.O=C(Nc1cccc(-c2nn3ncccc3c2-c2ccnc(Nc3cccnc3)n2)c1)c1c(F)cccc1F [GSK312879]	0	2	27	2	0	19	10	24	0	12	16	0	0	13	0	24	19	11	31	2
Nc1nc(-c2nccs2)c(-c2ccnc3ccccc23)s1 [GW693542]	48	15	0	39	0	3	100	36	0	12	6	0	5	0	0	0	0	42	4	42
COc1ccc(CNC(=O)NC2CCN(c3ccnc(Nc4cc(OC)c(OC)c(OC)c4)n3)C2)cc1 (stereo not drawn) [GSK1379748]	0	0	24	76	0	0	0	27	10	0	33	25	0	12	79	84	60	8	25	0
CN(C)CCN(C)C(=O)c1cc(-c2ccncc2)c(-c2ccc(Cl)c(O)c2)o1.Cl.Cl [SB-710397]	9	0	11	45	0	0	0	29	0	0	0	0	18	0	0	9	0	8	13	12
Cn1ccc2ncnc(Oc3ccc(NC(=O)Nc4ccccc4)cc3)c21	0	0	12	5	13	0	0	0	0	2	0	4	16	0	15	93.7	84	0	0	2
NC(=O)c1nnc2ccccc2c1N	24	0	81	1	7	0	0	24	25	6	34	0	20	40	0	32	40	19	51	0
COc1ccccc1CNC(=O)c1cc(C(=O)c2ccccc2C)c[nH]1 [GSK364507]	0	0	13	34	0	17	0	21	0	0	0	10	0	2	100	22	11	8	0	17
COc1cc2ncnc(Nc3ccc4nc(-c5ccccc5)[nH]c4c3)c2cc1OC.Cl [GW282450]	0	0	10	16	0	0	0	0	0	0	16	0	0	0	99.1	28	48	23	14	26
O=C(O)COc1ncnc2cc(-c3ccc4[nH]ncc4c3)sc12	0	6	0	0	0	22	17	0	13	18	12	0	0	0	45	28	0	21	0	1
COc1ccccc1-c1ccc2c(NC(=O)C3CC3)n[nH]c2n1 [SB-711239]	52	0	11	19	0	2	3	18	5	13	9	0	11	17	0	0	0	12	0	6
Clc1cc(Cl)cc(Nc2ccnc(Nc3cc(Cl)cc(Cl)c3)n2)c1 [GSK175726]	39	43	31	3	0	0	0	18	18	0	18	8	4	3	90	0	13	2	8	6
